Screening data as filed in PubChem BioAssay.
3T3 cytotox: Cytotoxic Profiling in NIH 3T3 Cell Line of Diverse Libraries Using Quantitative High-Throughput Screening. Potency, µM (series often up to 96.7 µM), for the others: top-dose activity change, negative = cytotoxicity, most hits filed as inhibitors. 94,000 tested, 4.3% active. NIH 3T3 viability, CellTiter-Glo ATP luminescence, 48-72 h; also: nearly all actives have a fitted effect of over 55% in size
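Cytotoxicity is measured as loss of cellular ATP: NIH 3T3 cells (400/well) are exposed to compound for 48 or 72 hr at 37 °C, then CellTiter-Glo luminescence is imaged after 10 min at room temperature.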
SNCA viab count: GF-AFC viability counterscreen for inhibitors of alpha-synuclein gene (SNCA) expression; AID 1671193, 2021; 150,000 tested, 0.12% active; Potency, µM (doses to about 57.1 µM), for inactives: at the top dose activity change, negative = cytotoxicity, most hits filed as cytotoxic; HEK-293-SNCA-luc viability, GF-AFC fluorescence, 24 h;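 also: 0% = DMSO-treated cells and -100% = medium-only wells without cells; nearly all actives have a fitted effect of over 30% in size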
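Cytotoxicity counterscreen: after 24 h compound treatment of genome-edited SNCA-luciferase HEK-293 cells, live-cell protease substrate GF-AFC read by fluorescence after 30 min; activity scaled between DMSO (0%) and medium-only (-100%), curves Hill-fitted.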
SNCA expr inhib: Primary qHTS assay for inhibitors of alpha-synuclein gene (SNCA) expression; HEK-293 SNCA-luciferase knock-in, luminescence, 24 h; Potency, µM (doses to about 57.2 µM), for the others: at the top dose activity change, negative = inhibition, usual class: inhibitors; 140,000 tested, 0.17% active; AID 1671194, 2021;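 also: plate controls were DMSO cells for no effect and cell-free wells for full effect; nearly all actives have a fitted effect of over 45% in size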
hNpr1 antagonist: Natriuretic polypeptide receptor (hNpr1) antagonism - Primary qHTS | Atrial natriuretic peptide receptor 1 (Homo sapiens), P16066 | HEK293 hNpr1 GloSensor cGMP, ANP-stimulated luminescence | Potency, µM (top dose mostly 46.3 µM), for the others: top-dose activity change, negative = inhibition, actives largely listed as inhibitors | 76,000 tested, 1.6% active | AID 1347048, 2019; calls by dose curve; also: nearly all actives have a fitted effect of over 60% in size
Target sequence (P16066 whole entry, looked up): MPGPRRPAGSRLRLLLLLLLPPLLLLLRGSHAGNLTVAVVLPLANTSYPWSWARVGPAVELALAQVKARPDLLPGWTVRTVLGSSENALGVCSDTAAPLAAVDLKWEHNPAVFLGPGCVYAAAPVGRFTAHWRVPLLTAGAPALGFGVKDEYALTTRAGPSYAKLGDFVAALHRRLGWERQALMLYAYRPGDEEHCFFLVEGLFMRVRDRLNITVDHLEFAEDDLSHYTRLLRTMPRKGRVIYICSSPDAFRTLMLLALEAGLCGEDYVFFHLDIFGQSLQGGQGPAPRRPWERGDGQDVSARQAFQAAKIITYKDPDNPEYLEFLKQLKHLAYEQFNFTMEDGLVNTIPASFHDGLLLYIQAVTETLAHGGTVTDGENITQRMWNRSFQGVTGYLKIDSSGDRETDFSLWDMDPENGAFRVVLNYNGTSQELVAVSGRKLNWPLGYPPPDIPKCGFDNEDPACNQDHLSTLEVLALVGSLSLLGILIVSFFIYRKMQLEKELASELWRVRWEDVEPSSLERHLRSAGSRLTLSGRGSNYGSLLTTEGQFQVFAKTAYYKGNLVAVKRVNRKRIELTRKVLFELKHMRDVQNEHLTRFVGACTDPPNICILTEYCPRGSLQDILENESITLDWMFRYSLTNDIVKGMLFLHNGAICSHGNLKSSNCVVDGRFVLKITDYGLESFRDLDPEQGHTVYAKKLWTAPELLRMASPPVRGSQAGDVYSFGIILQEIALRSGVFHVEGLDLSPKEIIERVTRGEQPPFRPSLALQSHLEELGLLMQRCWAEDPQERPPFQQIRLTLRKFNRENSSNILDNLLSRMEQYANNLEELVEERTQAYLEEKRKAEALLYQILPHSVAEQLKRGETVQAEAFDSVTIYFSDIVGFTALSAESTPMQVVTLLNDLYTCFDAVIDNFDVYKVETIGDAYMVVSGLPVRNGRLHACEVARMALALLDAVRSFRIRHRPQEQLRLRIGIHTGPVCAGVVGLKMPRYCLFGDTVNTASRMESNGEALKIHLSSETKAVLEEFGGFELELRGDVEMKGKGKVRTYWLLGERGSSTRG
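HEK293 cells stably expressing human Npr1 and cGMP GloSensor pGS-40F, loaded 2 h with 2% GloSensor reagent, given compound 30 min at room temperature. Luminescence read before and 20 min after 0.1 nM hNppA.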
HEK293 tox: Cytotoxic Profiling in HEK 293 Cell Line of Diverse Libraries Using Quantitative High-Throughput Screening | HEK 293 viability, ATP luminescence (CellTiter-Glo), 48-72 h | Potency, µM (titrated, usually from 115 µM), inactives show at the top dose activity change, negative = cytotoxicity, most hits filed as inhibitors | 94,000 tested, 6.6% active | AID 1345083, 2018; also: nearly all actives have a fitted effect of over 60% in size
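qHTS cytotoxicity; HEK 293, 250 cells/well; compound pinned; 48 or 72 hr, 37 degree Celsius, 5% CO2, 95% humidity; CellTiter-Glo, 10 min RT; luminescence (ATP).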
FLuc inh: Firefly luciferase inhibition profiling of diverse chemical library using quantitative high-throughput screening | 76,000 tested, 2.5% active | Potency, µM (highest dose often 115 µM), hits mostly inhibitors | purified P. pyralis luciferase, luminescence, biochemical | Luciferin 4-monooxygenase (Photinus pyralis), P08659; also: nearly all actives have a fitted effect of over 65% in size
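Inhibitors were tested against purified firefly luciferase in a biochemical, low-substrate format (both substrates at 10uM) and luminescence measured with a CCD imager.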
Numbers without * were called inactive; i = inactive; ? = inconclusive; . = not tested or not shown; ! = not confirmed by another sample; [ ] = another dose, or the depositor's remark. In the library only some 7.2% were active in any assay of this set; here they are far more common. Unless noted, calls follow the shape of the dose curve; as a rule, active = well fitted curve in the direction sought with a large enough effect; inconclusive = small, poorly fitted or top-dose-only effect, or another doubt; inactive = no such curve, though single readings can be large; an effect the other way counts as inactive or inconclusive. Unless noted, % is scaled to controls: 0 for no effect and ±100 for the full control effect; potency is read from the fitted curve at half-maximal effect.

SMILES	3T3 cytotox	SNCA viab count	SNCA expr inhib	hNpr1 antagonist	HEK293 tox	FLuc inh
Cc1ccc(C(=O)N2CCCC3(C2)NC(=O)N(Cc2cccc(Cl)c2)C3=O)cc1F (stereo unspecified)	?	7%	14%	-17%	?	i
Cc1ccc2nc(-c3ccc(C)c(NC(=O)CSc4ccc(Cl)cc4)c3)oc2c1	.	-7%	82%	.	.	.
COc1ccc(-n2nc(C3CCN(Cc4cccn4C)CC3)[nH]c2=O)cc1	?	1%	-23%	-4%	40µM*	i
Cc1cc(CNC(=O)c2cc(-c3ccccc3)cc3c2OCCN3C)no1	?	-9%[87.6 µM]	-21%[87.6 µM]	3%[70.6 µM]	100µM*	i
CC1(c2ccccc2)N(Cc2ccccc2)C(=O)OC12CCN(C(=O)COc1ccccc1)CC2 (stereo unspecified)	28µM*	0%	-24%	2%	?	i
COCCNC(=O)C1CCCN(Cc2cccc(-c3ccc(F)cc3F)c2)C1 (stereo unspecified)	?	9%	6%	.	?	.
CN1CCC(Cn2ccc3c(N4CCOCC4)nc(-c4cccc(N5CCOCC5)c4)cc32)CC1	32µM*	2%	-19%	-1%	?	i
O=C(Nc1ccc(F)cc1)N[C@H]1[C@H](O)[C@@H](N2CCC(Cc3ccccc3)CC2)[C@@H]2OC[C@H]1O2	?	-10%	-34%	-8%	?	i
Cc1cc(C(=O)N2CCC3(CC2)CC(CC(=O)NCc2ccccc2)CCO3)n[nH]1 (stereo unspecified)	i	-11%	4%	0%	13%	i
CC(C)=CCn1c(-c2ccc(F)cc2)cn2cc(C(=O)N3CCCCC3)nc2c1=O	?	?	?	-7%	-32%	i
O=C(NCCc1cnc[nH]1)c1cc(-c2ccccc2F)cc2c1OCCN2Cc1cccnc1	?	?	-2%	-15%	?	i
Cc1nn(-c2ccccc2)c2c1C(C)N(C1CN(C(=O)NC3CCCC3)C1)C2=O (stereo unspecified)	28µM*	.	.	.	?	.
COc1ccccc1C(=O)NC1CCN(Cc2cccc(-c3ccc(SC)cc3)c2)CC1	28µM*	.	.	.	32µM*	.
COCCOC1CCN(C(=O)c2cc(C)n(CCOC)c2C)CC1	-9%	9%[12.5 µM]	118%	1%	-9%	20µM*
Cn1ccc2c(C(=O)NCc3cccnc3)nc(-c3cccc(F)c3)cc21	?	-9%[87.6 µM]	-8%[87.6 µM]	?	89µM*	i
COCC1CN(C)CC12CCN(C(=O)CCCc1ccccc1)CC2 (stereo unspecified)	?	-10%	-9%	2%	?	i
COc1ccc(F)cc1S(=O)(=O)N1CCC(Oc2ccc(C(N)=O)cn2)CC1	0%	1%	-1%	1%	-24%	i
Cc1cc(C)cc(-c2ccc(CN3CCCC(NC(=O)c4ccccn4)C3)cc2)c1 (stereo unspecified)	14µM*	-10%	-30%	.	?	.
Cc1noc(C)c1-c1cc(-c2cccc3cc[nH]c23)cn2cncc12	28µM*	?	4%[87.6 µM]	?	?	i
CC(C)C(=O)N1Cc2ccccc2CC2(CCCN2Cc2ccncc2)C1 (stereo unspecified)	-8%	2%	-5%	.	-18%	.
O=C(CNC(=O)c1ccc(-c2cnc3ccccc3c2)cc1)NCc1ccc(Cl)cc1	-17%	?	5%	.	-12%	.
CC1(c2cccnc2)N(Cc2ccccc2)C(=O)OC12CCN(C(=O)COc1ccccc1)CC2 (stereo unspecified)	32µM*	2%	-2%	1%	-9%	i
CN(C)c1ccc(CN2Cc3[nH]cnc3C[C@H]2c2nc(-c3ccncc3)no2)cc1	?	2%[87.6 µM]	17%[87.6 µM]	1%[70.6 µM]	-26%[172 µM]	i
Cc1ccc(CN2C[C@H]3CN(Cc4ccc(C(=O)O)cc4)CCN3C2=O)cc1	-5%[138 µM]	5%[87.6 µM]	-29%[87.6 µM]	-5%[70.6 µM]	-9%[172 µM]	i
CC1=C[C@@H](CN2CCN(c3cnccn3)CC2)[C@H](C(C)C)C[C@H]1Cc1nnc(-c2cccnc2)o1	?	-27%	?	?	35µM*	i
SMILES	3T3 cytotox	SNCA viab count	SNCA expr inhib	hNpr1 antagonist	HEK293 tox	FLuc inh
COc1cccc(-c2ccc(CN3CCCC(NC(=O)c4ccc(Cl)nc4)C3)cc2)c1 (stereo unspecified)	32µM*	?	-15%	.	14µM*	.
Cc1ccc(CN2CCN(c3nc(C)ccc3C#N)CC2CCO)cc1 (stereo unspecified)	-26%	1%	5%	-3%	?	i
CCCc1noc(-c2cn(C3CCN(C(=O)c4sccc4C)CC3)nn2)n1	-28%	4%	-35%	-14%	-26%	i
Cc1ccc(C)c(OCC(=O)c2ccc3c(c2)N(C(C)C(=O)NCC2CCCO2)C(=O)CO3)c1 (stereo unspecified)	-22%	?	?	6%	45µM*	i
CC1(CCCCN2CCOCC2)COc2ccc(C(=O)Nc3ccc(Cl)cc3)cc2N1 (stereo unspecified)	?	4%	-5%	-12%	50µM*	?
COC(=O)CNC(=O)c1cn2cc(-c3ccc(OC)cc3)sc2n1	?	3%[87.6 µM]	30%[87.6 µM]	.	-24%[172 µM]	.
O=C(CCCCCn1c(=O)[nH]c2ccccc2c1=O)NCc1cccc(Cl)c1	.	?	111%	.	.	.
O=C(C[C@H]1NC(=O)c2ccccc2NC1=O)Nc1nc(-c2cccnc2)cs1	?	7%	-6%	-1%	45µM*	i
CCS(=O)(=O)Nc1ccc(C2(C(=O)Nc3cccc(F)c3C)CCCCC2)cc1	?	3%	-18%	-8%	40µM*	i
Cc1ccc(C(=O)Nc2ccc(CN3CCN(C)CC3)c(C(F)(F)F)c2)cc1C#Cc1cnc2cccnn12	.	30µM*!	?	.	.	.
c1cnc2nc(C3CCN(CC4CCCCC4)C3)[nH]c2c1 (stereo unspecified)	-22%[138 µM]	-6%[87.6 µM]	103%[87.6 µM]	6%[70.6 µM]	?	20µM*
CCn1cc(S(=O)(=O)N2CCC(c3ncc(C)n3CCOC)C2)cn1 (stereo unspecified)	4%	-3%	28%	2%	4%	i
COc1ccc(C(=O)Nc2ccc([C@H]3OCC(=O)N(Cc4ccncc4)[C@@H]3CO)cc2)cc1OC	89µM*	3%	3%	0%	i	i
